From PubChem BioAssay (Tox21) come the findings set out here.

The nature of assay [1]: qHTS assay to identify small molecule antagonists of the androgen receptor (AR) signaling pathway using the MDA cell line in the presence of 0.5 nM R1881 - cell viability counter screen (AID 1259242). Also: nearly all actives have a fitted effect of over 45% in size. Also: potency is read from the fitted curve at half-maximal effect. The conditions noted are these: MDA-kb2 viability, CellTiter-Fluor protease fluorescence, 16 h; series mostly up to 92.4 µM. The gist of the method: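 Cells seeded at 3,000/well and allowed 5 hr at 37C, 0% CO2 before compound transfer and R1881 (0.5 nM final) addition; 16 hr later, live-cell protease fluorescence indicated cytotoxicity.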
In general terms: In qHTS, concentration-response curves come from the screen itself.

The target in assay [2] is Estrogen receptor (Homo sapiens) (UniProt P03372). The experiment in a line: qHTS assay to identify small molecule antagonists of the estrogen receptor alpha (ER-alpha) signaling pathway using the BG1 cell line in the presence of 0.1 nM 17-beta-estradiol (AID 1259244). Also: nearly all actives have a fitted effect of over 50% in size. The note with it: VM7Luc4E2 (BG1) ERE-luciferase, antagonist mode, 0.1 nM E2, 22 h; series mostly up to 92.4 µM. The gist of the method:
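Luciferase signal from VM7Luc4E2 ERE-reporter cells, co-dosed with test compound and 0.1 nM final 17beta-estradiol for 22 h, read with ONE-Glo.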

The nature of assay [3]: qHTS assay to identify small molecule HDAC inhibitors (AID 1259364). Also: potency is read from the fitted curve at half-maximal effect.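 Also: wild-type HCT-116 cells with endogenous class I/II HDAC activity; nearly all actives have a fitted effect of over 45% in size.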 The note with it: HCT-116 HDAC-Glo I/II luminescence, 2 h; series mostly up to 92.4 µM. A digest of the protocol: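 HCT-116 wt cells, 1,500/well, overnight attach. Compounds (DMSO) 2 h, 37 °C. HDAC-Glo I/II, 30 min RT. Luminescence.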
Assay [4] is described as follows: qHTS assay to identify small molecule HDAC inhibitors - cell viability counter screen (AID 1259365). Also: nearly all actives have a fitted effect of over 50% in size. The note with it: HCT-116 viability, CellTiter-Glo ATP luminescence, 2 h; series mostly up to 92.4 µM. The gist of the method:
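Viability readout: CellTiter-Glo luminescence. Wild-type HCT-116 cells, 2hr compound treatment following overnight attachment at 37 C.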

Assay [5] is described as follows: qHTS assay to identify small molecule agonists of the sonic hedgehog signaling (Shh) pathway - cell viability counter screen (AID 1259366). Also: nearly all actives have a fitted effect of over 50% in size. Also: potency is read from the fitted curve at half-maximal effect. The note with it: NIH/3T3 Gli1-Luc viability, CellTiter-Fluor, 24 h; series mostly up to 92.4 µM. A digest of the protocol: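 Viability measured fluorometrically (CellTiter-Fluor, 1hr, 37C) in 3T3 Gli1-Luc reporter cells after 23hr compound exposure within a 24hr incubation at 37C/5% CO2.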

Assay [6] in a line: qHTS assay to identify small molecule antagonists of the sonic hedgehog signaling (Shh) pathway - cell viability counter screen (AID 1259367). Also: nearly all actives have a fitted effect of over 55% in size. Also: potency is read from the fitted curve at half-maximal effect. The note with it: NIH/3T3 Gli1-Luc viability, CellTiter-Fluor, 24 h; series mostly up to 92.4 µM. A digest of the protocol: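 Cytotoxicity was assessed in parallel with Shh reporter activity by measuring live-cell protease fluorescence (CellTiter-Fluor) in NIH/3T3 cells stably carrying Gli1-Luc, treated with compound under conditioned medium stimulation for 23 hr plus 1 hr reagent incubation.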

The nature of assay [7]: qHTS assay to identify small molecule agonists of the sonic hedgehog signaling (Shh) pathway (AID 1259368; calls by dose curve;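 also: NIH/3T3-derived 3T3Gli1-Luc cells carrying a stable Gli1-driven firefly luciferase reporter; nearly all actives have a fitted effect of over 15% in size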). The conditions noted are these: NIH/3T3 Gli1-Luc reporter, luciferase, 24 h; series mostly up to 92.4 µM. A digest of the protocol: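 Following a 24 hr incubation with DMSO-dissolved compounds at 37 C, 5% CO2, Gli1-Luc NIH/3T3-derived cells received luciferase reagent for 30 min at room temperature prior to luminescence measurement.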

A short description of assay [8]: qHTS assay to identify small molecule phospholipidosis (PLD) inducers (AID 1259344; active = well fitted curve in the direction sought with a large enough effect; an effect the other way counts as inactive or inconclusive; also: potency is read from the fitted curve at half-maximal effect). The note with it: HepG2 phospholipidosis, LipidTOX Red imaging, 24 h; series mostly up to 38.3 µM. A digest of the protocol:
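Cells (HepG2, 900 per well) attach for 4 h, receive LipidTOX Red and compound together, incubate 24 h at 37 C, are fixed 30 min with paraformaldehyde/Hoechst, then imaged at one site per well.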

Where “and” joins values, the source holds several entries; their conditions need not be identical. Equal values may be shown once. Inconclusive results are not listed. Some compounds were tested as several samples or in several runs, with calls that do not always agree. Calls of active or inactive are those of the source. Unless noted, calls follow the shape of the dose curve; as a rule, active = well fitted curve in the direction sought with a large enough effect in the repeat runs; inconclusive = weak or mixed curves; inactive = no such curve, though single readings can be large; an effect the other way counts as inactive or inconclusive.
% is scaled to controls: 0 for no effect and ±100 for the full control effect.

Estrogen receptor (Homo sapiens), sequence (P03372 whole entry, looked up): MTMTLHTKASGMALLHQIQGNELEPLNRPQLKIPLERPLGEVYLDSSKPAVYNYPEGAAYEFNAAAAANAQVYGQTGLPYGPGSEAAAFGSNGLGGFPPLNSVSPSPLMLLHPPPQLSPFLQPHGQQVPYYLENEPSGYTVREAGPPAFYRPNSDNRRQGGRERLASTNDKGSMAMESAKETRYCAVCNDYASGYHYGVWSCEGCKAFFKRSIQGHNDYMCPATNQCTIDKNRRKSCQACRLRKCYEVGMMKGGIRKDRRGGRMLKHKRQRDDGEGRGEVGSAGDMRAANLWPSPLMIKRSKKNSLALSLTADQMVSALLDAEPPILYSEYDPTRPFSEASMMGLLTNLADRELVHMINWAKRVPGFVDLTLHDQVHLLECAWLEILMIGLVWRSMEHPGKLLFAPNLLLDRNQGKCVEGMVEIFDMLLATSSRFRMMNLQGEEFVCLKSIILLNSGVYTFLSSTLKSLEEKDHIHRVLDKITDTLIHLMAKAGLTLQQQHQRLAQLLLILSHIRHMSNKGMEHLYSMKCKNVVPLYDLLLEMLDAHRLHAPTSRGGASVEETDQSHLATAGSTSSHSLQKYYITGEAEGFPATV

Take `CC(=O)OC(C)C`: the Potency result in assay [1], in assay [2], in assay [3], in assay [5], in assay [6] and in assay [7] was “inactive” throughout. Moreover, the compound was classed as inactive in assay [4].

In the case of `CC(C)[C@@H]1CC[C@@H](C)CC1=O`, the Potency entry in assay [1], in assay [8], in assay [3], in assay [5], in assay [6] and in assay [7] was “inactive” throughout. Also, the compound was called inactive in assay [4].

Turning to `CNC[C@H](O)c1ccc(O)c(O)c1`, the Potency entry in assay [1], in assay [2], in assay [8], in assay [3] and in assay [5] was “inactive” in each case. Also, the call in assay [4] was inactive. In addition, the viability change, negative = cytotoxic in assay [6] was -0.782% [at 19 µM] (inactive).

Take `[Na+]`: the Potency result in assay [1], in assay [2], in assay [3], in assay [5], in assay [6] and in assay [7] was “inactive” throughout. In assay [4], the result was inactive.

On to `COCCOCCOCCO`, for which the Potency result in assay [1], in assay [3], in assay [5], in assay [6] and in assay [7] was “inactive” throughout. In assay [4], the compound was classed as inactive.

As to `O=C(O)CCCCCCCCCCCC(=O)O`, the Potency result in assay [1], in assay [5] and in assay [6] was “inactive” each time. Further, the Potency in assay [3] was 30.1 µM (active) and 27.3 µM (active). The compound was called inactive in assay [4].

Consider `CCO[Si](CCCNC(N)=O)(OCC)OCC`, for which the Potency result in assay [1], in assay [2], in assay [3], in assay [5], in assay [6] and in assay [7] was “inactive” each time. Also, in assay [4], the compound was called inactive.

With `OC[C@H]1O[C@@H]2O[C@H]3[C@H](O)[C@@H](O)[C@@H](O[C@H]4[C@H](O)[C@@H](O)[C@@H](O[C@H]5[C@H](O)[C@@H](O)[C@@H](O[C@H]6[C@H](O)[C@@H](O)[C@@H](O[C@H]7[C@H](O)[C@@H](O)[C@@H](O[C@H]1[C@H](O)[C@H]2O)O[C@@H]7CO)O[C@@H]6CO)O[C@@H]5CO)O[C@@H]4CO)O[C@@H]3CO`, the Potency entry in assay [1], in assay [2], in assay [8], in assay [3], in assay [5] and in assay [7] was “inactive” throughout. Also, the compound was called inactive in assay [4]. Besides, the Potency entry in assay [6] was “inactive and 25.7 µM (active)”.

In the case of `O=C(O)c1ccc(O)cc1`, the Potency result in assay [1], in assay [3] and in assay [5] was “inactive” throughout. Moreover, the result in assay [4] was inactive.

`CC1(C)OC(=O)NC1=O`: the Potency result in assay [1], in assay [8], in assay [3], in assay [5] and in assay [7] was “inactive” throughout. The compound was classed as inactive in assay [4].

For `Cc1ccc(N)c([N+](=O)[O-])c1`, the Potency entry in assay [1], in assay [2], in assay [3], in assay [5] and in assay [7] was “inactive” in each case. Moreover, the outcome in assay [4] was inactive.

Take `c1ccc2cc3ccccc3cc2c1`: the Potency entry in assay [1], in assay [2], in assay [5], in assay [6] and in assay [7] was “inactive” in each case. Also, the call in assay [4] was inactive.

Consider `Cc1ccc(S(=O)(=O)O)cc1C`, for which the Potency result in assay [1], in assay [2], in assay [8], in assay [3], in assay [5] and in assay [7] was “inactive” in each case. Besides, in assay [4], the outcome was inactive.

As to `Cc1ccc(C(C)(C)C)cc1`, the Potency result in assay [1], in assay [2], in assay [3], in assay [5] and in assay [6] was “inactive” in each case. Also, the compound was called inactive in assay [4].

Regarding `CCC(=O)O[C@H]1[C@H](O[C@@H]2[C@@H](C)[C@H](O[C@H]3C[C@@](C)(OC)[C@@H](O)[C@H](C)O3)[C@@H](C)C(=O)O[C@H](CC)[C@@](C)(O)[C@H](O)[C@@H](C)C(=O)[C@H](C)C[C@@]2(C)O)O[C@H](C)C[C@@H]1N(C)C`, the Potency entry in assay [1], in assay [3] and in assay [7] was “inactive” each time. In addition, in assay [4], the compound was called inactive. In addition, the Potency in assay [5] is 16.1 µM (active) and inactive; in assay [6], 14.4 µM (active).

As to `ClC/C=C/CCl`, the Potency result in assay [1], in assay [2], in assay [3] and in assay [5] was “inactive” each time. Further, the compound was called inactive in assay [4].

`C=CC(C)(O)CCC=C(C)C` (centres undefined): the Potency entry in assay [1], in assay [3], in assay [5], in assay [6] and in assay [7] was “inactive” in each case. Also, the call in assay [4] was inactive.

As for `CC(C)[N+](C)(CCOC(=O)C1c2ccccc2Oc2ccccc21)C(C)C`, the Potency result in assay [1], in assay [2], in assay [8], in assay [3], in assay [5] and in assay [6] was “inactive” in each case. In assay [7], the Potency entry is “inactive”. Further, the result in assay [4] was inactive.

Regarding `CC1(C)O[C@@H]2C[C@H]3[C@@H]4C[C@H](F)C5=CC(=O)C=C[C@]5(C)[C@@]4(F)[C@@H](O)C[C@]3(C)[C@]2(C(=O)CO)O1`, the Potency result in assay [1], in assay [2], in assay [8], in assay [3], in assay [5] and in assay [6] was “inactive” each time. In addition, the compound was called inactive in assay [4].

As for `CC(C)(Oc1ccc(Cl)cc1)C(=O)O`, the Potency entry in assay [1], in assay [8], in assay [3], in assay [5], in assay [6] and in assay [7] was “inactive” each time. The compound was called inactive in assay [4].

In the case of `Cc1ccc(C(C)(C)C)c(O)c1`, the Potency entry in assay [1], in assay [2], in assay [3] and in assay [7] was “inactive” throughout. Also, the result in assay [4] was inactive.

In the case of `[O-]/[N+](=N\O)c1ccccc1`, the Potency entry in assay [1], in assay [2], in assay [5], in assay [6] and in assay [7] was “inactive” in each case. Besides, in assay [4], the compound was called inactive.

On to `C/C=C/C(=O)N(CC)c1ccccc1C`, for which the Potency result in assay [1], in assay [2], in assay [8], in assay [3], in assay [5] and in assay [6] was “inactive” each time. Also, the compound was classed as inactive in assay [4].

As for `Nc1ccc(O)c(N)c1`, the Potency entry in assay [1], in assay [2], in assay [3] and in assay [7] was “inactive” in each case. Moreover, the compound was classed as inactive in assay [4].

On to `O=C1OC2(c3ccccc31)c1cc(I)c(O)c(I)c1Oc1c2cc(I)c(O)c1I`, for which the results for the Potency in assay [1], in assay [5] and in assay [6] were 9.71 µM (active) [middle of 4 runs], 15.5 µM (active) [middle of 4 runs] and 15.5 µM (active) [middle of 4 runs], respectively. The Potency result in assay [8], in assay [3] and in assay [7] was “inactive” throughout.

Consider `CC/C=C\C/C=C\C/C=C\CCCCCCCC(=O)O`, for which the Potency result in assay [1], in assay [2], in assay [8], in assay [3], in assay [5] and in assay [6] was “inactive” throughout. Also, in assay [4], the compound was classed as inactive.

In the case of `C[N+](C)(C)CCO`, the Potency result in assay [1], in assay [8], in assay [3], in assay [5] and in assay [7] was “inactive” in each case. Moreover, the compound was called inactive in assay [4].

In the case of `CCCCCC=O`, the Potency entry in assay [1], in assay [2], in assay [3], in assay [5], in assay [6] and in assay [7] was “inactive” throughout. In addition, the result in assay [4] was inactive.

`Nc1cc([N+](=O)[O-])ccc1C(=O)O`: the Potency entry in assay [1], in assay [2], in assay [5], in assay [6] and in assay [7] was “inactive” in each case. Moreover, the Potency in assay [3] is 49.5 µM (active) and 27.3 µM (active). Besides, the result in assay [4] was inactive.

With `Cc1ccc(C)c(O)c1`, the Potency result in assay [1], in assay [3], in assay [5] and in assay [7] was “inactive” throughout. Further, the result in assay [4] was inactive.

On to `CN(C)CCCN1c2ccccc2Sc2ccc(Cl)cc21`, for which the Potency in assay [1] was 61.1 µM (active); in assay [8] it was 3.16 µM (active); in assay [5], 30.6 µM (active) and 23.7 µM (active). In assay [4], the outcome was inactive. The Potency entry in assay [7] is “inactive”.
